According to publication PMC5700166:
Changes are numbered by the printed parent chain.

Experiments:
Experiment in all cases: protein-binding microarray (PBM); PBM: ~300 nM protein, 6 mM HEPES pH 7.8, 80 mM KCl, 0.5 mM EDTA, 0.5 mM EGTA, 6% glycerol, 35 ng/ul poly-dIdC, 1% milk, 1 h, room temperature; Ap Aiptasia and Nv Nematostella (sea anemones) / Co Capsaspora / Aq Amphimedon (sponge) / Dm Drosophila / Hu human; RHD is the Rel homology domain; high values mean tight binding
Details in all cases: dsDNA, one strand shown
GST-Ap-NF-kB RHD = molecular target: T1, GST-Ap-NF-kB RHD (Exaiptasia pallida (Aiptasia), UniProt A0A913YAJ5 2-422)
T1 sequence: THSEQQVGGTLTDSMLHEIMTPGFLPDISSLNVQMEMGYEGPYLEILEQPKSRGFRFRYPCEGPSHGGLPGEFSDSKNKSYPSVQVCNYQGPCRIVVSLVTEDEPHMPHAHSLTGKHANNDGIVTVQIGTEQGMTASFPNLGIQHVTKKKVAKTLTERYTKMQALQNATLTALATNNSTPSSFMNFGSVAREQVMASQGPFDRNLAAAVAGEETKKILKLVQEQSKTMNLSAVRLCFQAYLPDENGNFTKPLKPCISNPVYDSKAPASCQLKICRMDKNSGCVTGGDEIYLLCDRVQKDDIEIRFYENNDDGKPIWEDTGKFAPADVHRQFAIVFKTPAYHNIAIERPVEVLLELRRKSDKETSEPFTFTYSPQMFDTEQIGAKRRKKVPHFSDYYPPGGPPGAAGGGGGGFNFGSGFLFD

[1] = molecular target: T2, GST-Nv-NF-kB (Cys allele) (Nematostella vectensis, UniProt E5G601 2-411)
T2 sequence: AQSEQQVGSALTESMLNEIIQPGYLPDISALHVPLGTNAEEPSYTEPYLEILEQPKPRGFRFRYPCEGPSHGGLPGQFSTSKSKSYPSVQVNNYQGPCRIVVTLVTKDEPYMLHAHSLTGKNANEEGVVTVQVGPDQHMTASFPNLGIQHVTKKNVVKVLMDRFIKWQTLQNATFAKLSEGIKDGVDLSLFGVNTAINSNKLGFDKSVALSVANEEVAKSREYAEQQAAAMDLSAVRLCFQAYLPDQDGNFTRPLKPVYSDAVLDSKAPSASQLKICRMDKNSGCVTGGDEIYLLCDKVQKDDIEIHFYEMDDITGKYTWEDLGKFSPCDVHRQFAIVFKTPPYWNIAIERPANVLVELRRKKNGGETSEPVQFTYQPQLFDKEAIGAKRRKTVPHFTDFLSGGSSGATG

[2] = molecular target: T3, GST-Nv-NF-kB (Ser allele) (Nematostella vectensis, UniProt A7UNT2 2-411)
T3 sequence: T2 sequence with Q21R, C66S, S207N, E215Q, V217A, E225K, A268E, D399E

GST-Co-NF-kB = molecular target: T4, GST-Co-NF-kB (Capsaspora owczarzaki, UniProt F1ARL5 200-546)
T4 sequence: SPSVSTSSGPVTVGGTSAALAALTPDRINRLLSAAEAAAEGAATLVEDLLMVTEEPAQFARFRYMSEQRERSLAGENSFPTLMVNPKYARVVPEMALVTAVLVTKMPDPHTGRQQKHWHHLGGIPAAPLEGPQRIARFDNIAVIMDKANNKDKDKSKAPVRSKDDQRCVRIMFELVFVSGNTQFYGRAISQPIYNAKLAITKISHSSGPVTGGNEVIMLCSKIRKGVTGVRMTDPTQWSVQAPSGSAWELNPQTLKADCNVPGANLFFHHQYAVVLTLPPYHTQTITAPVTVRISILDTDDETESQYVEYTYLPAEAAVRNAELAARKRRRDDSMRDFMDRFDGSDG

GST-Dm-Relish = molecular target: T5, GST-Dm-Relish (Drosophila melanogaster, UniProt Q94527 99-473)
T5 sequence: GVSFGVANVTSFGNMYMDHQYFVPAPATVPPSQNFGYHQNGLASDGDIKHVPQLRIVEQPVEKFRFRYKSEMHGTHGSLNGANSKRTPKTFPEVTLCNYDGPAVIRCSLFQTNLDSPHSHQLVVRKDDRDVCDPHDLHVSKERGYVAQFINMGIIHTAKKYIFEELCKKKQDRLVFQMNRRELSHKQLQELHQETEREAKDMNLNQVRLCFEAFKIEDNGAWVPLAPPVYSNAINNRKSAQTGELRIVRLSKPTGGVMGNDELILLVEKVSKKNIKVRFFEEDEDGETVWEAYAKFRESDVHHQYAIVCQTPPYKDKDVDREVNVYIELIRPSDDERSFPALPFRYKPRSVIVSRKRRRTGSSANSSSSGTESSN

GST-Aq-NF-kB = molecular target: T6, GST-Aq-NF-kB (Amphimedon queenslandica, UniProt A9Y5G7 2-389)
T6 sequence: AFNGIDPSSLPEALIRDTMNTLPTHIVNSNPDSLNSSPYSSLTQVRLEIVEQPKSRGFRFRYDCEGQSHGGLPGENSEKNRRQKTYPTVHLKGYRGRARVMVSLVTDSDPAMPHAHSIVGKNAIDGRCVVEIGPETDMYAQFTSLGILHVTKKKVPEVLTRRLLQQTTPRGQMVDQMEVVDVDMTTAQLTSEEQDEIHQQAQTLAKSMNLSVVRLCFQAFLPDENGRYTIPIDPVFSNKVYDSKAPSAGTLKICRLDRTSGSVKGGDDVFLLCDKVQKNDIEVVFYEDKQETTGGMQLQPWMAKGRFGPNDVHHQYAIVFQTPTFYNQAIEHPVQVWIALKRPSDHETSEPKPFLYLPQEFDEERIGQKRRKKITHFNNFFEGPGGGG

GST-Hu-p50 = GST-Hu-p50 (Homo sapiens, UniProt P19838 7-356)
GST-Hu-p50, sequence (P19838 7-356): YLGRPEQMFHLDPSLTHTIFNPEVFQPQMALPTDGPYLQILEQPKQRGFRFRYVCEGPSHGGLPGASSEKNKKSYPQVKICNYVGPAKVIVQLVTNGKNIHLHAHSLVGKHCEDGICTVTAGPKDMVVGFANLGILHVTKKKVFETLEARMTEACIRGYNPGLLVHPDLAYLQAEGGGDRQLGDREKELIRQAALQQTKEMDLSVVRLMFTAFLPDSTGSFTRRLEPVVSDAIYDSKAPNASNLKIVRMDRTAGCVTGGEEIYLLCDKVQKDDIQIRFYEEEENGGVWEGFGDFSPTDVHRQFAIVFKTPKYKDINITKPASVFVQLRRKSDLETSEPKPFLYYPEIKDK

| Sequence | binding signal (GST-Ap-NF-kB RHD) [z-score] | binding signal [1] [z-score] | binding signal [2] [z-score] | binding signal (GST-Co-NF-kB) [z-score] | binding signal (GST-Dm-Relish) [z-score] | binding signal (GST-Aq-NF-kB) [z-score] | binding signal (GST-Hu-p50) [z-score] |
| --- | --- | --- | --- | --- | --- | --- | --- |
| CCGATTAACATCAGGGGGGACCCTGATGTTAATCGGGTCTTGATTCGCTTGACGCTGCTG | 6.34 | 4.19 | 3.73 | 4.11 | 6.14 | 5.92 | 4.27 |
| CCGATTAACATCAGGCATCCCCATGATGTTAATCGGGTCTTGATTCGCTTGACGCTGCTG | 3.84 | 2.84 | 3.73 | 1.82 | 3.01 | 2.63 | 2.9 |
| CCGATTAACATCAAATTACCCCCTGATGTTAATCGGGTCTTGATTCGCTTGACGCTGCTG | 6.8 | 5.57 | 6.77 | 8.18 | 4.33 | 5.57 | 5.08 |
| CCGATTAACATCAGGCATTCCCCTGATGTTAATCGGGTCTTGATTCGCTTGACGCTGCTG | 6.9 | 8.51 | 7.12 | 3.19 | 7.67 | 7.93 | 5.74 |
| CCGATTAACATCAGGGGAAACCATGATGTTAATCGGGTCTTGATTCGCTTGACGCTGCTG | 6.6 | 7.42 | 10.1 | 8.24 | 6.18 | 5.84 | 5.64 |
| CCGATTAACATCAGGGGATGAATTGATGTTAATCGGGTCTTGATTCGCTTGACGCTGCTG | 3.07 | 4.37 | 5.12 | 4.99 | 2.75 | 3.44 | 3.88 |
| CCGATTAACATCAAATTATCCCCTGATGTTAATCGGGTCTTGATTCGCTTGACGCTGCTG | 6.03 | 6.6 | 8.6 | 6.1 | 3.57 | 5.25 | 5.28 |
| CCGATTAACATCACCAACCCCCCTGATGTTAATCGGGTCTTGATTCGCTTGACGCTGCTG | 5.65 | 3.47 | 4.4 | 3.02 | 5.37 | 3.88 | 4.51 |
| CCGATTAACATCAAGAATTCCCCTGATGTTAATCGGGTCTTGATTCGCTTGACGCTGCTG | 9.76 | 11.7 | 12.3 | 7.33 | 8.81 | 8.32 | 7.54 |
| CCGATTAACATCAGGAAGTCCCCTGATGTTAATCGGGTCTTGATTCGCTTGACGCTGCTG | 8.63 | 8.97 | 6.92 | 2.68 | 8.96 | 8.77 | 6.94 |
| CCGATTAACATCACGGGGCCCCCTGATGTTAATCGGGTCTTGATTCGCTTGACGCTGCTG | 5.45 | 3.6 | 2.68 | 1.49 | 3.89 | 4.31 | 3.47 |
| CCGATTAACATCAGGACGCCCCCTGATGTTAATCGGGTCTTGATTCGCTTGACGCTGCTG | 6.15 | 5.13 | 3.21 | 1.59 | 3.85 | 7.57 | 4.71 |
